Rows were chosen to be rich in hits. Some 1.4% of all compounds tested hit in one or more screens of this group.
N370S GC mod: qHTS Assay for Inhibitors and Activators of N370S glucocerebrosidase as a Potential Chaperone Treatment of Gaucher Disease; Lysosomal acid glucosylceramidase (Homo sapiens), P04062; N370S GC spleen homogenate, 4MU-glucoside fluorescence; Potency, µM (titrated, usually from 59.4 µM), for inactives: top-dose activity change, negative = inhibition, most hits filed as inhibitors; hit rate 0.092% among 330,000; AID 2101, 2009;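 note: potency is the fitted concentration of half-maximal effect; 0% = full enzyme activity and -100% = no enzyme basal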
TCR act: Activators of T cell receptors: qHTS campaign; primary human leukocytes, anti-CD3, IL-2 HTRF, 48 h; Potency, µM (titrated, usually from 9.22 µM), inactives show at the highest dose activation of IL-2 secretion, usual class: activators; 330,000 tested, under 10 active; note: % of control where 0% means no effect
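TCR engagement came from a-CD3 beads alone, with compounds added to primary human leukocytes for 48 hr. Secreted IL-2 bridged europium cryptate- and d2-labelled anti-IL-2 antibodies, giving FRET emission at 665nm after 320nm excitation.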
BRCA1 expr act: qHTS Assay to Identify Small Molecule Activators of BRCA1 Expression | MCF7-BRCA1-FFLuc reporter, luminescence, 48 h; response scale: scaled: vehicle 0%, 10 µM genistein 100% | Potency, µM (highest dose often 46.1 µM), inactives show at the highest dose activation, most hits filed as activators | hit rate 1.1% among 380,000 | AID 624202, 2012; note: potency is the fitted concentration of half-maximal effect; nearly all actives have a fitted effect of over 80% in size
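MCF7-BRCA1-FFLuc cells, 2000/well in phenol-red-free MEM, attached 2 h then treated 48 h at 37 C. Luciferase luminescence read 15 min after reagent; normalized to genistein maximum activation (10microM) and DMSO, concentration-response fitted.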
p53 reactivation: qHTS assay for re-activators of p53 using a Luc reporter; H1299 p53-A138V BP100-luciferase reporter, luminescence, 24 h; Potency, µM (highest dose often 92.2 µM), for the others: at the top dose activity change, positive = activation, actives largely listed as activators; hit rate 0.063% among 320,000; AID 504706, 2011; note: potency is the fitted concentration of half-maximal effect; % of control where 0% means no effect; nearly all actives have a fitted effect of over 45% in size
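p53-null H1299 cells stably carrying temperature-sensitive p53-A138V and a BP100-luciferase reporter were pinned with compounds (4-point, 1:5 series) and held 24 hrs at 37 deg C. Luminescence was read 10 min after detection reagent.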
GLS inh: qHTS for Inhibitors of Glutaminase (GLS); Glutaminase kidney isoform, mitochondrial (Homo sapiens), O94925; hit rate 0.21% among 410,000; GLS enzymatic activity, qHTS titration; Potency, µM (doses to about 45.5 µM), for the others: at the highest dose activity change, negative = inhibition, usual class: inhibitors; note: potency is the fitted concentration of half-maximal effect; % is set by controls: 0 for no effect and ±100 for the full control effect
Target sequence (O94925 whole entry, looked up, canonical isoform): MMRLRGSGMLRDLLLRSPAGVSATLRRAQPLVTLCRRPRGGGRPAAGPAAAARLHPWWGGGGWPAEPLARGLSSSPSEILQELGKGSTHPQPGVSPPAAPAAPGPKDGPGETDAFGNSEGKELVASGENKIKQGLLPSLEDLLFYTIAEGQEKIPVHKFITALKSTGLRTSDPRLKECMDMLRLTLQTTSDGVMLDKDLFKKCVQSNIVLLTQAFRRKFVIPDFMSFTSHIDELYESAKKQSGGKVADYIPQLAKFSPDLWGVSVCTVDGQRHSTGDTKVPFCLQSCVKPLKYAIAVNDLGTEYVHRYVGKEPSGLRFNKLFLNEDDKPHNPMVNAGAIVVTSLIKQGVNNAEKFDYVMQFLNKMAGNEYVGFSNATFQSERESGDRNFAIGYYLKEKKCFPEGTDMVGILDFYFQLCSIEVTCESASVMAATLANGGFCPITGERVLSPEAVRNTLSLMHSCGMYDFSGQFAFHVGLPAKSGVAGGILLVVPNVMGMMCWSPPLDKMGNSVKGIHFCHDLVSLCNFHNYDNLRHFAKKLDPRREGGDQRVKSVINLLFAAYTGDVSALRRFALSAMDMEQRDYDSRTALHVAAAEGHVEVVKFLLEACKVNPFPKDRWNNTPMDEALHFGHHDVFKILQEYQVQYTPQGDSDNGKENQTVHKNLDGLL
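hKGA in 45 mM KH2PO4 (pH 8.2), 0.02% Tween-20 with compound, then 1mM L-Glutamine (stock as added) plus glutamate oxidase/HRP/Amplex red coupling mix. Fluorescence read initially and after 30 min at RT; signal change reflects glutamate formation.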
TSHR antag: Antagonists of the Thyroid Stimulating Hormone Receptor: HTS campaign; activity change, negative = inhibition, % at 11.5 µM; hit rate 0.2% among 330,000; TSHR-expressing cells, TSH-stimulated cAMP HTRF, 2 h; stronger effect = lower value; Thyrotropin receptor (Homo sapiens), P16473;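 active = activity change below a set negative limit, meaning inhibition stronger than a set level, cut at about -70% in these data; inconclusive = activity change between two set negative limits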; note: % is set by controls: 0 for no effect and ±100 for the full control effect
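Read-out is FRET at 665 nm (cryptate excitation 337 nm) from a cryptate-tagged anti-cAMP antibody, competed by cell cAMP against cAMP-d2. Compounds are tested on freshly harvested TSHR cells challenged with 4nM TSH (EC80) for 2 hours at 37 deg C.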
An asterisk follows results filed as active; ? = inconclusive; · = no result given; ! = not confirmed by another sample; [ ] = dose if it differs, or a comment. Unless noted, calls come from the whole dose curve; as a rule, active = well fitted curve in the direction sought with a large enough effect; inconclusive = small, poorly fitted or top-dose-only effect, or another doubt; inactive = no such curve, though single readings can be large; an effect the other way counts as inactive or inconclusive.

SMILES	N370S GC mod	TCR act	BRCA1 expr act	p53 reactivation	GLS inh	TSHR antag
CC1Oc2cc3c(-c4c(O)cc(O)c5c(O)c6c(cc45)OC(C)C(C)C6=O)c(O)cc(O)c3c(O)c2C(=O)C1C (stereo not given)	23%	1%	-76%	-9%	7.9µM*	-7
Nc1ccc(C2(c3ccc(N)cc3)c3ccccc3-c3ccccc32)cc1	-14%	-8%[46.1 µM]	-89%	-3%	2%	-102*
CNc1ccc2oc(C[C@@H]3OC4(CC[C@@H]3C)O[C@H]([C@@H](C)C(=O)c3ccc[nH]3)[C@H](C)C[C@H]4C)nc2c1C(=O)O (stereo not given in full)	9%	·	·	·	·	·
CNc1ccc2oc(C[C@H]3O[C@@]4(CC[C@H]3C)O[C@H]([C@H](C)C(=O)c3ccc[nH]3)[C@H](C)C[C@H]4C)nc2c1C(=O)O	?	13%	-69%	1%	65%	-90*
Cc1ccccc1-n1c(O)c(/C=N/NC(=O)c2ccccc2O)c(=O)[nH]c1=S	-7%	2%	2%	11%	?	16
Oc1ccc2c3c1O[C@H]1[C@@H](O)C=CC4[C@@H](C2)NCC[C@@]341 (stereo not given in full)	·	·	·	·	-7%	·
COCCNC(=O)N1[C@H]2CC[C@@H]1C(C(=O)OC)=C(c1ccc(-c3ccccc3)c(F)c1)C2	·	12%	-9%	0%	-10%	-28
O=C(C1CC(c2ccc(F)cc2)=NO1)N1CCC2(CC1)OCCO2 (stereo not given)	-13%	-2%	7.9µM*	?	14%	-1
COc1cc(CCN)c(OC)cc1Br	·	·	·	·	-2%[99.4 µM]	·
CCOC(=O)C1(CCOc2ccccc2)CCN(Cc2cnc(SC)nc2)CC1	20µM*	14%	-39%	4%	-7%	3
CC1=C(C(=O)O)N2C(=O)[C@@H](NC(=O)CCCC(=O)O)[C@H]2SC1	-3%	-9%	-1%	1%	1%	6
O=C(c1cc(-c2cccc(Cl)c2)on1)N1CCOCC1	-5%	-5%	10µM*	?	-11%	11
CN1/C(=C\C=C\C2=[N+](C)c3ccc4ccccc4c3C2(C)C)C(C)(C)c2ccccc21	-23%	·	·	-16%	·	-93*
O=C(Oc1ccc2ccccc2c1Cl)N1CCCC1	3%	0%	4.5µM*	?	2%	-13
CC(Cc1ccccc1)/[N+]([O-])=C\c1ccc(C(F)(F)F)cc1 (stereo not given)	-17%	-4%	10µM*	?	-8%	3
ClC1=C(Cl)[C@]2(Cl)[C@@H]3[C@@H]4C[C@@H]([C@H]5O[C@@H]45)[C@@H]3[C@@]1(Cl)C2(Cl)Cl	·	·	·	·	6%[99.4 µM]	·
CCOC(=O)c1c(C)n(CCN2CCN(C)CC2)c2ccc(OC)cc12	-7%	13%	-1%	-9%	14%	1
CC(C)[C@@]1(NC(=O)[C@H]2C[C@H]3c4cccc5[nH]cc(c45)C[C@@H]3N(C)C2)O[C@]2(O)[C@H]3CCCN3C(=O)CN2C1=O (tested in a mixture with another compound)	·	·	·	·	8%	·
Clc1cccc(Cl)c1Cn1nnc(N2CCCC2)n1	4%	-1%	11µM*	7%	25%	-6
CCOC(=O)C1CCN(/C=C2/C(=O)NC(=O)N(Cc3ccco3)C2=O)CC1	5%	4%	0%	18%	7.1µM*	3
C[C@]12CC[C@H](O)C[C@H]1CC[C@@H]1[C@@H]2CC[C@]2(C)[C@@H](C3=CC(=O)OC3)CC[C@]12O	-8%	3%	-76%	-11%	1%	-78*
O=C(CSc1nnc(NC(=O)c2ccccc2F)s1)NCc1ccc(F)cc1	-14%	-10%	5µM*	?	1%	6
Cc1cccc(N2C(=O)NC(=O)/C(=C\C=C\c3ccco3)C2=O)c1	-4%	-2%	-89%	-12%	27%	-12
Cc1ccc(N2C(=O)NC(=O)/C(=C/c3ccc(-c4ccc(C(=O)O)c(Cl)c4)o3)C2=O)cc1	13%	2%	-3%	-3%	11µM*	-3
Clc1ccc(C(c2ccc(Cl)cc2)n2cc[n+](CC(OCc3ccc(Cl)cc3Cl)c3ccc(Cl)cc3Cl)c2)cc1 (stereo not given)	-29%	-1%	-75%	-17%	14µM*	-5
SMILES	N370S GC mod	TCR act	BRCA1 expr act	p53 reactivation	GLS inh	TSHR antag
C[C@]12CCC3C(CCC4=CC(=O)CC[C@@H]43)C1CCC2O (stereo not given in full)	·	·	·	·	-14%	·
CC(=O)OC1CC(OC2C(O)CC(OC3C(O)CC(O[C@H]4CC[C@]5(C)C6CC[C@]7(C)[C@@H](C8=CC(=O)OC8)[C@@H](O)C[C@]7(O)[C@@H]6CC[C@@H]5C4)OC3C)OC2C)OC(C)C1OC1OC(CO)C(O)C(O)C1O (stereo not given in full)	·	·	·	·	-4%	·
COc1cccc(C2=NOC(C(=O)N3CCC4(CC3)OCCO4)C2)c1 (stereo not given)	11%	-12%	?	?	1%	9
COc1ccc(-n2nc(C(=O)NCC(=O)N3CCC4(CC3)OCCO4)c3ccccc3c2=O)cc1OC	?	-11%	10µM*	?	10%	-4
COc1ccc(Cn2c(=O)oc3ccccc32)cc1F	1%	-4%	-4%	6%	-2%	-5
CCn1ncc(-c2ccnc3cc(C(=O)O)nn23)c1C	21%	-9%	-4%	-10%	3.2µM*	-2
CC(=O)C(O)C(c1ccccc1)c1c(O)c2ccccc2oc1=O (stereo not given)	-2%	·	·	·	·	·
C[C@]12CC[C@H](O)C[C@H]1CC[C@@H]1[C@@H]2C[C@@H](O)[C@]2(C)[C@@H](C3=CC(=O)OC3)CC[C@]12O	-1%	-1%	-13%	-9%	0%	-75*
O=C(c1cc(-c2ccccc2)on1)N1CCC2(CC1)OCCO2	0%	·	·	-4%	·	-5
COc1ccc(NC(=O)CCCn2c(=O)oc3ccccc32)cc1Cl	5%	-3%[46.1 µM]	7.1µM*	?	-8%	1
O=C1NC(=O)C(=Cc2ccco2)C(=O)N1	·	-3%	10%	·	11µM*	·
CCNC(C)Cc1ccc2c(c1)OCO2 (stereo not given)	·	·	·	·	-1%[99.4 µM]	·
CC12CCC(O)CC1CCC1C2CCC2(C)C(C3=CC(=O)OC3)CCC12O (stereo not given)	·	7%	-91%	·	-5%	·
O=c1c2ccccc2[nH]c(=S)n1-c1ccc2c(c1)OCCO2	11%	14%	10µM*	15%	-15%	-7
CC(O)CN1CCN(CC(=O)[O-])CCN(CC(=O)[O-])CCN(CC(=O)[O-])CC1.[Gd+3] (stereo not given)	·	·	·	·	0%	·
CN(C(=O)Cc1ccc(Cl)c(Cl)c1)C(CN1CCCC1)c1cccc(N=C=S)c1 (stereo not given)	-6%	·	·	·	·	·
